The results in this text go back to ChEMBL document CHEMBL3988442, “University of Dundee, Small-Polar-MMV Screening Library” (2021).

Design in all cases: scale not given: direction of the effect not stated beside the values
Assay [1] deals with Protein translocase subunit SecA (Escherichia coli (strain K12)) (UniProt P10408). In words: Assay to Identify E. coli SecA ATPase Inhibitors. Format: functional. As to conditions: 30 µM.
Assay [2] concerns the target T1, Ubiquitin-activating enzyme e1, putative (Leishmania donovani (strain BPK282A1)) (UniProt E9BSI1).
T1 sequence (whole entry): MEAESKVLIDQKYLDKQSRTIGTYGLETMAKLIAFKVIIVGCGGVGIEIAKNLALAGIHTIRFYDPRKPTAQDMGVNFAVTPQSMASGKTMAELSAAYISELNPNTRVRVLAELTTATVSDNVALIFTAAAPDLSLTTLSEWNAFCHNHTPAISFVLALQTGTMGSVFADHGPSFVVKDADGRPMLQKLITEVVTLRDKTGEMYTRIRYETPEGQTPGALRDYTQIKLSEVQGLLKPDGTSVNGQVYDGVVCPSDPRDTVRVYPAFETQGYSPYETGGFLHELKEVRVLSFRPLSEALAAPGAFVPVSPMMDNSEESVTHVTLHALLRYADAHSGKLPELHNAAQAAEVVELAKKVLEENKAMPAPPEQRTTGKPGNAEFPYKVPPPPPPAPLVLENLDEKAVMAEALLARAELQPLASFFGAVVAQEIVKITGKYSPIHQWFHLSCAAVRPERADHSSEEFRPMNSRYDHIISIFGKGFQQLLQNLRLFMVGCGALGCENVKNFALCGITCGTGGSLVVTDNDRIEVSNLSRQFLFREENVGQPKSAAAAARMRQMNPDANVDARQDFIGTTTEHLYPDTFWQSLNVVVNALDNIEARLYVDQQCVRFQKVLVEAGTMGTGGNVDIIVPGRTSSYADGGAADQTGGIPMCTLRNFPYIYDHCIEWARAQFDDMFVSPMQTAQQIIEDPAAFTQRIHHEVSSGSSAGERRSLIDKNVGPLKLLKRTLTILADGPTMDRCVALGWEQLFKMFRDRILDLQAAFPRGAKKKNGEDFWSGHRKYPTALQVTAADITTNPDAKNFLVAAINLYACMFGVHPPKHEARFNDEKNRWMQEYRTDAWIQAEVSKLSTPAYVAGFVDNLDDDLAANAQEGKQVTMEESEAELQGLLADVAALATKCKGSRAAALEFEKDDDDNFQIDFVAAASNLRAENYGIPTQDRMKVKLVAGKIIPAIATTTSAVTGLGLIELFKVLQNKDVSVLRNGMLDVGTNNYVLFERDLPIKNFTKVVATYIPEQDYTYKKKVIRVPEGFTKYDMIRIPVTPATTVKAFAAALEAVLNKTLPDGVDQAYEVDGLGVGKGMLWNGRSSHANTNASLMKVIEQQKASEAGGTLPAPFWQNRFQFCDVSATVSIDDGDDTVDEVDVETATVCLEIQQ
In words: Leishmania donovani Ubiquitin Activating Enzyme (LdE1). Format: functional. To be noted: 30 µM.

Assay [3] has as its target AMP-activated protein kinase, AMPK (Homo sapiens) (UniProt P54646+O43741+P54619+Q9UGJ0+Q9Y478+Q13131+Q9UGI9). Kind of assay: AMP-dependent Kinase enzyme assay. An in vitro enzyme assay that detects ADP turnover that is directly proportional to AMPK activity. This uses naive AMPK that is activated during the assay with MK-8722. The assay is classed as functional. As to conditions: 30 µM.

Assay [4] deals with Sialic acid-binding Ig-like lectin 9 (Homo sapiens) (UniProt Q9Y336). In words: Hs-Siglec9 ALPHAscreen SOP 20170721. As to conditions: 10 µM. Background: Bead proximity is the source of the signal in Alpha formats.
A further assay concerns Trypanosoma cruzi. In words: Trypanosoma cruzi phosphomannomutase and mannose-1-phosphate guanylyltransferase assay. As to conditions: 10 µM. The assay is classed as functional.
The target in assay [5] is T2, Arginase-2, mitochondrial (Homo sapiens) (UniProt P78540).
T2 sequence (whole entry): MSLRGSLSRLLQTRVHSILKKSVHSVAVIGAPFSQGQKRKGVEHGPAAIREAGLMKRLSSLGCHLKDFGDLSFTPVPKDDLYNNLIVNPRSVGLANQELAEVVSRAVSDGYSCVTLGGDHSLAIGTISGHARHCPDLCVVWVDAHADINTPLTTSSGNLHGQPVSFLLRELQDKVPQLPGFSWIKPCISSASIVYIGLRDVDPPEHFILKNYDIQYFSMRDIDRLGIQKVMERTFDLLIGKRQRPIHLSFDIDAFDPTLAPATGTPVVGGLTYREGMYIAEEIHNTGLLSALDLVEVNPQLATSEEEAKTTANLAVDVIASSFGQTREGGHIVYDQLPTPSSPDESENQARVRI
Kind of assay: in vitro enzyme assay to detect the production of urea directly proportional to the activity of Arginase II. Also: in the data most compounds retested in dose-response had high values. To be noted: 33.3 µM. The assay is classed as functional.

Assay [6] concerns the target T3, Proteasome subunit beta (Trypanosoma cruzi) (UniProt O96673).
T3 sequence (whole entry): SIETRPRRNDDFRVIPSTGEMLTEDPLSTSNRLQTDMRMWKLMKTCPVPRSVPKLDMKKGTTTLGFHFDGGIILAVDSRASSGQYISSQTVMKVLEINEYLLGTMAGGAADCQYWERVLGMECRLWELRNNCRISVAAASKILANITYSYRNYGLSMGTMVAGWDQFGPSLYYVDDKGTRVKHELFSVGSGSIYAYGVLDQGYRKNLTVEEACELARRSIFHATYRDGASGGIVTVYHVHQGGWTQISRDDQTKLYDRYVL
Kind of assay: Trypanosoma cruzi proteasome chymotrypsin-like activity (TcProtChymo) assay. Also: in the data most compounds retested in dose-response had high values. The assay is classed as functional. To be noted: 9.37 µM.

For the next assay, the species on record is Homo sapiens. Kind of assay: To identify inhibition of the IFN signalling (Jak-Stat) pathway via expression of an eGFP reporter gene under the control of an IFN-stimulated response element (ISRE) containing MxA promoter. To be noted: 30 µM. Format: functional.
Assay [7] concerns the target T4, Tyrosyl-tRNA synthetase, putative (Trypanosoma cruzi (strain CL Brener)) (UniProt Q4DSP6).
T4 sequence (whole entry): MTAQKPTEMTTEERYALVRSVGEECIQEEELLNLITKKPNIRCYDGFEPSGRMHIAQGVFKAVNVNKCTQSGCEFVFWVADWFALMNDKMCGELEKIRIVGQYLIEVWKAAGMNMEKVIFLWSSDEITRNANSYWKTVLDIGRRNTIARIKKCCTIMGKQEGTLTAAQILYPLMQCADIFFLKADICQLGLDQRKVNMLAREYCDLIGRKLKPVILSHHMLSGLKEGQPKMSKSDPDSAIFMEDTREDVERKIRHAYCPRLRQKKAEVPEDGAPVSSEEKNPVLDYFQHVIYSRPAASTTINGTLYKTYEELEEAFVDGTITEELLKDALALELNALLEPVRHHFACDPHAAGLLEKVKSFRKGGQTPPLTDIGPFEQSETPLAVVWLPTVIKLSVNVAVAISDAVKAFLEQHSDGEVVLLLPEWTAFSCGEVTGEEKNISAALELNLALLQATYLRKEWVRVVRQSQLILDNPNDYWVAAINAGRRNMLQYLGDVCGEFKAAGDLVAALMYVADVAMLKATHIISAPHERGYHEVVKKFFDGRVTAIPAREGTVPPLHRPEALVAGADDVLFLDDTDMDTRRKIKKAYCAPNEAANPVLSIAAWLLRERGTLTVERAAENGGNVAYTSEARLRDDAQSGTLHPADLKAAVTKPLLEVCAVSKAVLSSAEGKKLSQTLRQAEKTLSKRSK
In words: Trypanosoma cruzi tyrosyl tRNA synthetase (TcYRS) _High Tyrosine SOP. Also: in the data most compounds retested in dose-response had high values. Format: functional. As to conditions: 30 µM.

The target in assay [8] is T4, Tyrosyl-tRNA synthetase, putative (Trypanosoma cruzi (strain CL Brener)). In words: Trypanosoma cruzi tyrosyl tRNA synthetase (TcYRS) SOP. Format: functional. To be noted: 30 µM.
Assay [9] deals with Chromo domain-containing protein 1 (Saccharomyces cerevisiae (strain ATCC 204508 / S288c) (Baker's yeast)) (UniProt P32657). In words: ScCHD-1 Enzyme Inhibition Assay. Also: in the data most compounds retested in dose-response had high values. The assay is classed as functional. As to conditions: 30 µM.

For some of these results: Results with a measured potency or affinity are listed apart.

Sequence of Protein translocase subunit SecA (Escherichia coli (strain K12)) (P10408 whole entry): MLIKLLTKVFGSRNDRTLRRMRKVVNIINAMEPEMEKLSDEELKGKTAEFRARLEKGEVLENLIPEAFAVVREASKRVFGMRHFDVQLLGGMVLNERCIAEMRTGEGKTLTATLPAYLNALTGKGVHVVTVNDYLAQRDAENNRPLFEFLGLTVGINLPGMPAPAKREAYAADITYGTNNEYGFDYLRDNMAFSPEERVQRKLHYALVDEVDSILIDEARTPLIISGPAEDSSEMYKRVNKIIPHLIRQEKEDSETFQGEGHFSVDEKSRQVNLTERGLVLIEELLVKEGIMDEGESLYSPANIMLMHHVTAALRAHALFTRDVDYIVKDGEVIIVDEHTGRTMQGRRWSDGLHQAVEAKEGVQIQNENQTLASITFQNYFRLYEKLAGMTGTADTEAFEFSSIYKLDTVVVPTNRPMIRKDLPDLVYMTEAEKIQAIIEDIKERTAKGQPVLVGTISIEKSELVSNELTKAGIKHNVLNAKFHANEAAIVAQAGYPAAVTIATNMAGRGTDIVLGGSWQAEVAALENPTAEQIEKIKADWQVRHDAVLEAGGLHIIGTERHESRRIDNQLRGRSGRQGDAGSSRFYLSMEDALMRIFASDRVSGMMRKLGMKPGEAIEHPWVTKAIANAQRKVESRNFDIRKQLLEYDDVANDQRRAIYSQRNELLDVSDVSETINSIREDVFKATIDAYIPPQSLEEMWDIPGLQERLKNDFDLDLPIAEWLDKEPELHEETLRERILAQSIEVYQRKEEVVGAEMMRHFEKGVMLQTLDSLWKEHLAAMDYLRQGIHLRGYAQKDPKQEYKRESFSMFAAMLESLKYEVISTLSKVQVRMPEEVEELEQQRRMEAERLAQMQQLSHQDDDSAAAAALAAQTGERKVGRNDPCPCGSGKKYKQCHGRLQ
Sequence of Chromo domain-containing protein 1 (Saccharomyces cerevisiae (strain ATCC 204508 / S288c) (Baker's yeast)) (P32657 whole entry, the tested form may be a part): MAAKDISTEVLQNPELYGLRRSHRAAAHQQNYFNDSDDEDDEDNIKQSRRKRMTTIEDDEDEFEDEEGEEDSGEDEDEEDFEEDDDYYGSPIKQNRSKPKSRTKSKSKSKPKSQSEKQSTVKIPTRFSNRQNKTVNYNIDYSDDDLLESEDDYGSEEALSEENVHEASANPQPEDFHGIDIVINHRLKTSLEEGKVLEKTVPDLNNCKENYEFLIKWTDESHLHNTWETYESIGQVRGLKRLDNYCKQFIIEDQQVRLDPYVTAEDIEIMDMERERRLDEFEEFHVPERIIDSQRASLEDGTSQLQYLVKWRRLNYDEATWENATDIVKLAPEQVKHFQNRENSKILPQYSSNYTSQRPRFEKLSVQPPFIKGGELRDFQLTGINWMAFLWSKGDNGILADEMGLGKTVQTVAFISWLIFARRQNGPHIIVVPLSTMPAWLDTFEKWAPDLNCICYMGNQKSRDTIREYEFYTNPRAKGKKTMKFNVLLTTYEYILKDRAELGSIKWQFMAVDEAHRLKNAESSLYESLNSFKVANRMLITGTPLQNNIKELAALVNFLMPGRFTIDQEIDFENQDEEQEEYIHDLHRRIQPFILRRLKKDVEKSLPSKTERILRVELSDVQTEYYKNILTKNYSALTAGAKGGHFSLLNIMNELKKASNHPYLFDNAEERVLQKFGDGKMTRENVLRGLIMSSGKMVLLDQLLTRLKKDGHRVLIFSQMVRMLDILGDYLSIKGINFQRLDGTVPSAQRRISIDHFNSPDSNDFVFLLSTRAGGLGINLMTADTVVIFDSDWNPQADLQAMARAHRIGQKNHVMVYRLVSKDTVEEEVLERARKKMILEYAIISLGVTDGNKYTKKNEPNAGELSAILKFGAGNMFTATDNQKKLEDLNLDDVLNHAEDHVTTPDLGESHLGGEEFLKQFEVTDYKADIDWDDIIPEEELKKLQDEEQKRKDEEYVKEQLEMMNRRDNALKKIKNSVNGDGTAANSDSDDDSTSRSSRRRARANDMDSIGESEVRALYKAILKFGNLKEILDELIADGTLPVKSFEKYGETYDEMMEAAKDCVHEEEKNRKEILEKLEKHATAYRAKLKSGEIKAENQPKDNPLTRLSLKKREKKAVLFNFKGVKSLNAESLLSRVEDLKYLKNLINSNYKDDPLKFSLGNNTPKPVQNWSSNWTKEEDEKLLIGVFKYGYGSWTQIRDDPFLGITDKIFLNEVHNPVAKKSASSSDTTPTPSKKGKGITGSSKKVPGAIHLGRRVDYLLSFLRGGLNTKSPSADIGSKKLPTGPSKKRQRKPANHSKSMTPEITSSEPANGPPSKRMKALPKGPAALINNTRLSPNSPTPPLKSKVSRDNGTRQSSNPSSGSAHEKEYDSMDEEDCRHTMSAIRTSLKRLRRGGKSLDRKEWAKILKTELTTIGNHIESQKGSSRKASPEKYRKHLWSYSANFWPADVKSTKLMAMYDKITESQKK
Sequence of Sialic acid-binding Ig-like lectin 9 (Homo sapiens) (Q9Y336 whole entry): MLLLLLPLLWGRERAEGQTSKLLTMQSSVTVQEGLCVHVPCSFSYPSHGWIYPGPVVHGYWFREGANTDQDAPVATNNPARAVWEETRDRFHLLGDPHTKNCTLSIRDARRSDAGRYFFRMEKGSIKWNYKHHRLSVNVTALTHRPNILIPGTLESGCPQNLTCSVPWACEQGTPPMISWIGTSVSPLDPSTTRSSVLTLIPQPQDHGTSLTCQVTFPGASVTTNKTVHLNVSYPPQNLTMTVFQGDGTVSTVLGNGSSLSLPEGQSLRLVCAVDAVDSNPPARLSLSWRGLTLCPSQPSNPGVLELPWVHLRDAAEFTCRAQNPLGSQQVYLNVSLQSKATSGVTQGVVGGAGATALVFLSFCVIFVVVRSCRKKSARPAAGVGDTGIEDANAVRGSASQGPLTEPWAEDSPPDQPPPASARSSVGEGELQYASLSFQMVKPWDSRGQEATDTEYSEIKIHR

With `Cc1nc(N2CCCC2)ncc1-c1cc(O)nc(N2CCCC2)n1`, the Percent Effect is -4.52% in assay [1]; -1.33% in [2]; 4.03% in [3]; 6.18% in assay [4]; -4.13% with Trypanosoma cruzi; -2.64% in assay [5]. The Percent Effect in assay [6] is 7.76%; in the assay listed under Homo sapiens, -0.506%; in [7] it was 2.12%; in assay [8] it was 0%; in assay [9], -1.52%.

`O=C(CCn1ccc2cc(Br)ccc21)NCc1ccc(C(=O)O)cc1`: the Percent Effect in assay [1] is -5.12%; in assay [2] it was 2.63%; in assay [3] it was 11.6%; in assay [4] it was 0.438%; with Trypanosoma cruzi it was -3.02%; in [5] it was -3.55%. The Percent Effect was 16.2% in assay [6]; 10.9% in the assay filed under Homo sapiens; -6.38% in assay [7]; -10.4% in assay [8]; -1.59% in assay [9].

Take `Cn1cc(CN2CC[C@H]3C[C@H](c4nc(C5CC5)cs4)O[C@@H]3C2)cn1`: the Percent Effect is -0.2% in assay [1]; 18.2% in [2]; -0.28% in assay [3]; 13.1% in assay [4]; 6.59% in the assay on Trypanosoma cruzi; -9.65% in assay [5]. Also, the Percent Effect is 10.8% in [6]; 12.1% in the assay listed under Homo sapiens; 4.3% in assay [7]; 16.1% in assay [8]; -1.85% in assay [9].

Turning to `CN1CCN(C(=O)c2cncc(CC3CCCN(C)C3)c2)CC1` (stereo unspecified), the Percent Effect is -3.41% in assay [1]; 9.46% in assay [2]; 5.47% in [3]; 12% in assay [4]; -8.3% in the assay on Trypanosoma cruzi; -7.66% in assay [5]. The Percent Effect in [6] is 12%; in the assay filed under Homo sapiens, 15.9%; in assay [7] it was 1.07%; in assay [8], 1.3%; in [9], -9.97%.

Regarding `Fc1ccc(CN2CCC(c3n[nH]c4nccnc34)CC2)cc1F`, the Percent Effect was -3.35% in assay [1]; 9.46% in assay [2]; 4.38% in [3]; -4.91% in [4]; 0.593% in the assay with Trypanosoma cruzi; -1.16% in assay [5]. The Percent Effect in assay [6] was 19.8%; in the assay filed under Homo sapiens, 7.61%; in assay [7], 1.07%; in assay [8], 6.49%; in assay [9], -18.1%.

Take `COCCNC(=O)NCCc1ccn(-c2ccccc2)n1`: the Percent Effect in assay [1] was -3.6%; in assay [2], -3.8%; in assay [3] it was 7.66%; in [4] it was 4.04%; in the assay on Trypanosoma cruzi, 5.64%; in assay [5], -0.215%. Further, the Percent Effect in [6] was 13.7%; in the assay filed under Homo sapiens, 5.09%; in [7] it was -4.17%; in assay [8] it was 10.1%; in [9] it was -16.7%.

On to `CC(=O)N1CCOC(c2cc(N3CC(O)C3)nc(C)n2)C1` (stereo unspecified), for which the Percent Effect in assay [1] was -3.22%; in assay [2], 5.33%; in assay [3] it was 11%; in assay [4] it was -2.94%; in the assay with Trypanosoma cruzi, 0.394%; in assay [5], 2.1%. For the same compound, the Percent Effect in [6] is 11.2%; in the assay filed under Homo sapiens it was 0.425%; in assay [7], 5.32%; in assay [8], 16.7%; in assay [9] it was -2.41%.

Regarding `O=C(CCc1ccccc1)C1CCCN(C(=O)c2ncc(F)cc2F)C1` (stereo unspecified), the Percent Effect in assay [1] is -4.95%; in [2], 5.48%; in [3], 0.372%; in assay [4] it was -8.02%; in the assay with Trypanosoma cruzi, -1.18%; in assay [5], 2.73%. Further, the Percent Effect in [6] is 9.94%; in the assay listed under Homo sapiens it was 2.79%; in assay [7], 5.38%; in assay [8], 10%; in [9] it was -1.5%.

Regarding `CNC1CCCN(Cc2noc(C3CC3)n2)C1` (stereo unspecified), the Percent Effect in assay [1] was 0.64%; in [2] it was -5.41%; in [3] it was -3.33%; in assay [4], -1.4%; in the assay on Trypanosoma cruzi, -0.193%; in assay [5] it was -0.476%. Also, the Percent Effect in assay [6] is 1.9%; in the assay listed under Homo sapiens, -1.86%; in [7] it was 1.59%; in assay [8], 0%; in assay [9] it was 0.831%.

For the compound `O=C(Cc1ccc(-n2cccn2)cc1)N1CCCC(n2cccn2)C1` (stereo unspecified), the Percent Effect was -9.35% in [1]; 10.4% in assay [2]; -6.09% in assay [3]; -18.3% in assay [4]; 11.5% in the assay with Trypanosoma cruzi; -1.9% in assay [5]. In addition, the Percent Effect in assay [6] was 13.8%; in the assay listed under Homo sapiens, -3.32%; in assay [7], 6.67%; in [8], 11.8%; in assay [9], -20%.

For the compound `O=C(c1cccc2c1OCO2)N1CCCC(n2cccn2)C1` (stereo unspecified), the Percent Effect is -4.91% in assay [1]; 2.7% in [2]; -10.6% in assay [3]; 1.58% in assay [4]; -5.94% in the assay with Trypanosoma cruzi; -1.2% in assay [5]. In addition, the Percent Effect in assay [6] was 8.29%; in the assay filed under Homo sapiens it was 10.5%; in assay [7] it was 0.493%; in assay [8], 3.7%; in assay [9] it was -1.47%.
